# Data as given in PubChem BioAssay (Tox21).
# “And” between values parts separate entries of the source, which are not always exact repeats. Equal values may be shown once. Results filed as inconclusive are left out. A call without a number means that no potency is given here. Where a structure was tested more than once in an assay, its records may differ in their call. The source made the active and inactive calls. Unless noted, calls come from the whole dose curve; as a rule, active = well fitted curve in the direction sought with a large enough effect in the repeat runs; inconclusive = weak or mixed curves; inactive = no such curve, though single readings can be large; an effect the other way counts as inactive or inconclusive.
# Legend:
# [1] = target: Estrogen receptor beta (Homo sapiens) (UniProt Q92731); assay: qHTS assay to identify small molecule agonists of the estrogen receptor beta (ER-beta) signaling pathway (AID 1259377; active = well fitted activation curve with a large enough effect in the signal ratio in the repeat runs, not every such curve was filed as active; the % refers to the signal ratio)
# Chain of Estrogen receptor beta (Homo sapiens) (Q92731 whole entry, looked up): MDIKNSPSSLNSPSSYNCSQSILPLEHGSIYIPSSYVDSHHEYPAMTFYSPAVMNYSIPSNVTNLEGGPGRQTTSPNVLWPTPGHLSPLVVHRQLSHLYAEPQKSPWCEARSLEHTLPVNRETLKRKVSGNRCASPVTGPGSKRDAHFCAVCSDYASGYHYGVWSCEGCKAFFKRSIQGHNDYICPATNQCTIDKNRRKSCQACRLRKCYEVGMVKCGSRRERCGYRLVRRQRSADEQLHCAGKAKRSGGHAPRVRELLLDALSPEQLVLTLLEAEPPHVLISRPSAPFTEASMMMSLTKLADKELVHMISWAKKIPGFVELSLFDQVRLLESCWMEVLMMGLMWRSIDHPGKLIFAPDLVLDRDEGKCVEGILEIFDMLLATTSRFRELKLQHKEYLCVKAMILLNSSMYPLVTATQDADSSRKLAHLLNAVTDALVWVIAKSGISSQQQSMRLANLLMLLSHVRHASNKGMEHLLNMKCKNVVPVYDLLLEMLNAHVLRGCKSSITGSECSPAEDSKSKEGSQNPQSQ
# Procedure, shortened: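 HEK293T ER-beta-UAS-bla; 2% charcoal-stripped FBS; cells pre-incubated 6 hr, compound 16 hr, 37C/5% CO2; LiveBLAzer B/G FRET substrate 2 h RT; fluorescence intensity read.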
# [2] = target: Estrogen receptor beta (Homo sapiens) (UniProt Q92731); assay: qHTS assay to identify small molecule antagonists of the estrogen receptor beta (ER-beta) signaling pathway (AID 1259378; active = well fitted inhibition curve with a large enough effect in the signal ratio in the repeat runs, not every such curve was filed as active; the % refers to the signal ratio; note: potency is the fitted concentration of half-maximal effect)
# Procedure, shortened: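 ER-beta-UAS-bla HEK293T cells in 2% charcoal-stripped FBS medium treated with compound plus 1nM final 17-beta-estradiol for 16 hr at 37C. Beta-lactamase reporter read by FRET substrate fluorescence after 2 hours at room temperature.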
# [3] = qHTS assay to identify small molecule agonists of the androgen receptor (AR) signaling pathway in the presence of an antagonist - cell viability counter screen (AID 1259379); note: nearly all actives have a fitted effect of over 25% in size; note: potency is the fitted concentration of half-maximal effect
# Procedure, shortened: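 Viability counter screen: CellTiter-Fluor fluorescence, measured in the same wells as the luciferase read-out. MDA-kb2 cells, 3,000/well, with nilutamide at 3.0uM final and compounds at 15 concentrations, 16 hr at 37C, 0% CO2.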
# [4] = qHTS assay to identify small molecule agonists of the estrogen receptor beta (ER-beta) signaling pathway - cell viability counter screen (AID 1259380); note: nearly all actives have a fitted effect of over 30% in size; note: potency is the fitted concentration of half-maximal effect
# Procedure, shortened: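 Luminescence read-out (CellTiter-Glo, 30 min, room temp) taken in the same wells as the beta-lactamase reporter assay; ER-beta-UAS-bla HEK293T cells exposed to DMSO-dissolved compounds for 16 hr at 37C in 2% charcoal-stripped FBS medium.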
# [5] = target: Androgen receptor (Homo sapiens) (UniProt P10275); assay: qHTS assay to identify small molecule agonists of the androgen receptor (AR) signaling pathway in the presence of an antagonist (AID 1259381; calls by dose curve; note: nearly all actives have a fitted effect of over 15% in size)
# Chain of Androgen receptor (Homo sapiens) (P10275 whole entry, looked up): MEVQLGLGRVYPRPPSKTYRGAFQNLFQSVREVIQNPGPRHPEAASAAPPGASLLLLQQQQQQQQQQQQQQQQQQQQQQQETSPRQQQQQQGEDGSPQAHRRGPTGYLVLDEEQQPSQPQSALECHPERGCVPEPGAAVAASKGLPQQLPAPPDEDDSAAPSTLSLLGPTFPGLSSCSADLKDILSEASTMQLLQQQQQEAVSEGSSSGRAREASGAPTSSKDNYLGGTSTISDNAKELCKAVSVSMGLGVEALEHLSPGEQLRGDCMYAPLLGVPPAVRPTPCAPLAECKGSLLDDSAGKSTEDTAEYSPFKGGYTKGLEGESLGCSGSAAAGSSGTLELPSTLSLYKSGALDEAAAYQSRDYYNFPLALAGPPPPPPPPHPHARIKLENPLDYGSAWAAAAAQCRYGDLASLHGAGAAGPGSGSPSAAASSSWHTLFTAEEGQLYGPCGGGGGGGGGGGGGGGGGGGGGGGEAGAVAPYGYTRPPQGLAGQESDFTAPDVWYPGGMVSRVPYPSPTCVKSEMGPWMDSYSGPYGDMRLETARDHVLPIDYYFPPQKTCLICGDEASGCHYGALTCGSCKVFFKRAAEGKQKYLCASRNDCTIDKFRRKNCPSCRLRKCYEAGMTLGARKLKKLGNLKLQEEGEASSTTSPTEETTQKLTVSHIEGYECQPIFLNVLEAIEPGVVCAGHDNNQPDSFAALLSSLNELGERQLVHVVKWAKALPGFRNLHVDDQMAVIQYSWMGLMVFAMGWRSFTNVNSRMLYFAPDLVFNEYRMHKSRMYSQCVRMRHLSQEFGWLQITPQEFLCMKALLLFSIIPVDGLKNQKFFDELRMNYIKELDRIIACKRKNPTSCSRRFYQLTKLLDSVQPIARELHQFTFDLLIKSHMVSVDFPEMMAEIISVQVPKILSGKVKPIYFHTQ
# Procedure, shortened: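 Luciferase read-out (ONE-Glo, 30min room temperature) in MDA-kb2 MMTV-reporter cells; agonist mode run in presence of AR antagonist nilutamide, 3.0uM final. Compounds tested as 15-point series, 16hr exposure at 37C, 0% CO2.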
# [6] = qHTS assay to identify small molecule antagonists of the estrogen receptor beta (ER-beta) signaling pathway - cell viability counter screen (AID 1259382); note: nearly all actives have a fitted effect of over 55% in size; note: potency is the fitted concentration of half-maximal effect
# Procedure, shortened: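 Luminescent ATP read-out (CellTiter-Glo, 30 min, RT) taken in the same wells as the bla reporter assay. HEK293T ER-beta-UAS-bla cells in 2% charcoal-stripped FBS were exposed to compounds with 1nM E2 for 16 hr at 37C.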
# [7] = target: Estrogen receptor (Homo sapiens) (UniProt P03372); assay: qHTS assay to identify small molecule agonists of the estrogen receptor alpha (ER-alpha) signaling pathway in the presence of an antagonist (AID 1259383; calls by dose curve; note: top concentration of the series differs between compounds; nearly all actives have a fitted effect of over 15% in size)
# Chain of Estrogen receptor (Homo sapiens) (P03372 whole entry, looked up): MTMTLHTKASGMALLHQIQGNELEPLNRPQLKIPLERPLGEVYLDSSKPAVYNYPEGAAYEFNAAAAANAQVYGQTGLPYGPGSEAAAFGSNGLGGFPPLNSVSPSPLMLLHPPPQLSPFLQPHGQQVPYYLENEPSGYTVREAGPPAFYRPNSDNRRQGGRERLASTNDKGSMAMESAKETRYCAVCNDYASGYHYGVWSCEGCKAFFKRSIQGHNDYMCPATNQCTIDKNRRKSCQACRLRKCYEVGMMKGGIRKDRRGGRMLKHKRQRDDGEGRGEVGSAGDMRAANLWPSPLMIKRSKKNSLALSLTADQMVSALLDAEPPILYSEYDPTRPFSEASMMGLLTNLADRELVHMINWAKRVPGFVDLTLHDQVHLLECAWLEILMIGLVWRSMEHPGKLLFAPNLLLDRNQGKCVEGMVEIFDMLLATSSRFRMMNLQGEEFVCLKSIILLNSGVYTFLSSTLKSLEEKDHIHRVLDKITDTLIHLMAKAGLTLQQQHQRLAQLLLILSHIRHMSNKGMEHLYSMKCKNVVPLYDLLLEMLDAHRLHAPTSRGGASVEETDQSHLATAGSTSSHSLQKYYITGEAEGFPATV
# Procedure, shortened: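 Luciferase luminescence (ONE-Glo, 30min at room temperature) measured in VM7Luc4E2 cells after 22hr compound exposure at 15 concentrations, with 10.0nM ICI-182,780 final present; cells express endogenous ER-alpha and carry four EREs upstream of luciferase.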
# [8] = qHTS assay to identify small molecule agonists or antagonists of the thyroid stimulating hormone receptor (TSHR) signaling pathway - wild type cell line counter screen (AID 1259384; calls by dose curve)
# Procedure, shortened: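 Wild-type Hek293 cells, 800/well, 18 h at 37C, then compound with Ro20-1724 for 30 min RT. cAMP by HTRF (cAMP-d2/anti-cAMP cryptate), 1 h RT, fluorescence read. 15 concentrations, triplicates.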
# [9] = target: Thyrotropin receptor (Homo sapiens) (UniProt P16473); assay: qHTS assay to identify small molecule antagonists of the thyroid stimulating hormone receptor (TSHR) signaling pathway (AID 1259385; calls by dose curve; note: nearly all actives have a fitted effect of over 20% in size)
# Chain of Thyrotropin receptor (Homo sapiens) (P16473 whole entry, looked up): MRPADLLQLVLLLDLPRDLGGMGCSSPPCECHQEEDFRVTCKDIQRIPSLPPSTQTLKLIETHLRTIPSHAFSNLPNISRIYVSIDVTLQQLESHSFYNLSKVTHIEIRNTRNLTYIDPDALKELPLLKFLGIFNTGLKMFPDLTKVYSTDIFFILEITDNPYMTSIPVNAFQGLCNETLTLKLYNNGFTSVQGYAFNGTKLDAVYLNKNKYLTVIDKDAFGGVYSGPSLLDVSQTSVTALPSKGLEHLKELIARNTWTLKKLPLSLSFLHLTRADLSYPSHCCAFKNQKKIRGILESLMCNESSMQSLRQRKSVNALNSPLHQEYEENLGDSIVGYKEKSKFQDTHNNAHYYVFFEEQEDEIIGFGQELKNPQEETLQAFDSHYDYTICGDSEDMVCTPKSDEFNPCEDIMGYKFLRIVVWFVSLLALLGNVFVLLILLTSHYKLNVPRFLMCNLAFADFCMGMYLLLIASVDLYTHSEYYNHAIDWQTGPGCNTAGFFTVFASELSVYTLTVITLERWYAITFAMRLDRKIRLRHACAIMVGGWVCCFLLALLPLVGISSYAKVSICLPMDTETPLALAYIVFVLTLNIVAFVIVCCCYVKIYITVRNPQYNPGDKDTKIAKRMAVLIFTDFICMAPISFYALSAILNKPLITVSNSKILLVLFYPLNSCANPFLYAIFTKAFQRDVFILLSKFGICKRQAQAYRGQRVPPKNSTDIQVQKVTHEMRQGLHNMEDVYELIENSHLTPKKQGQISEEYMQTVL
# Procedure, shortened: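 TSHR-HEK293 cells (800/well) plated 18 h, then compounds with Ro20-1724 and TSH at 1.5 ng/mL final, 30 min at room temperature. cAMP quantified by HTRF (cAMP-d2/anti-cAMP-cryptate, 1 h); 15 concentrations in triplicate.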
# [10] = target: Progesterone receptor (Homo sapiens) (UniProt P06401); assay: qHTS assay to identify small molecule agonists of the progesterone receptor (PR) signaling pathway (AID 1346784; calls by dose curve; note: nearly all actives have a fitted effect of over 30% in size)
# Chain of Progesterone receptor (Homo sapiens) (P06401 whole entry, looked up): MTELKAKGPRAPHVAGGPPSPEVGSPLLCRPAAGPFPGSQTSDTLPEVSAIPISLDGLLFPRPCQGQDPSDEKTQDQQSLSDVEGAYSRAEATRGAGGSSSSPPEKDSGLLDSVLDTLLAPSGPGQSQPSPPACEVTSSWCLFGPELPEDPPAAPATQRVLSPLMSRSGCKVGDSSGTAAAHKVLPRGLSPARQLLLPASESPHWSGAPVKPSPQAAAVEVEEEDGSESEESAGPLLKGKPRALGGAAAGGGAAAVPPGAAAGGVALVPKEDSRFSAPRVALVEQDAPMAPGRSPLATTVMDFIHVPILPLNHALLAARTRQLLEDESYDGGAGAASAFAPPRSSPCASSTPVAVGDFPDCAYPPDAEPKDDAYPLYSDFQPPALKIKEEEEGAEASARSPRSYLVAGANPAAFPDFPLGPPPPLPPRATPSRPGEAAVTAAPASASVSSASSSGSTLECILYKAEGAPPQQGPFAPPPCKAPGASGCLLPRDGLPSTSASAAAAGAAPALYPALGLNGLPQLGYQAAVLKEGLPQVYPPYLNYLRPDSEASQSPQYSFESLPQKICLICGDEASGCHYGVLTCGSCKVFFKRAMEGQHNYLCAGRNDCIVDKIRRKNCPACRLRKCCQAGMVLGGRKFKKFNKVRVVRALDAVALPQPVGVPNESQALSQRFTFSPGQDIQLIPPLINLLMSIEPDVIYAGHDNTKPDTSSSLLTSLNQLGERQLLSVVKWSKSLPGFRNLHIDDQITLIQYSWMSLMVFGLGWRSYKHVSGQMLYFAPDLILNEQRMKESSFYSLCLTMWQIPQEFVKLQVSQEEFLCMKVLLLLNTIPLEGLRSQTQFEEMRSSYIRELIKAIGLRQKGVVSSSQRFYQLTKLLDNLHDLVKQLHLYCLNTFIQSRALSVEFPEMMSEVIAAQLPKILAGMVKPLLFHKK
# Procedure, shortened: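 Beta-lactamase reporter read-out: after 16 hr compound treatment at 37C and a further 2 hr at room temperature with LiveBLAzer B/G FRET substrate, fluorescence was measured in PR-UAS-bla HEK 293T cells grown in 2% charcoal-stripped serum.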
# [11] = target: Progesterone receptor (Homo sapiens) (UniProt P06401); assay: qHTS assay to identify small molecule antagonists of the progesterone receptor (PR) signaling pathway (AID 1346795; active = well fitted inhibition curve with a large enough effect in the signal ratio in the repeat runs, not every such curve was filed as active; the % refers to the signal ratio; note: potency is the fitted concentration of half-maximal effect)
# Procedure, shortened: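 Read-out is fluorescence from the LiveBLAzer B/G FRET substrate, cleaved by a UAS-controlled beta-lactamase in PR-UAS-bla HEK293T cells after 16 hr exposure to compound plus 1 nM promegestone (final), followed by 2 hr at room temperature.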
# [12] = qHTS assay to identify small molecule antagonists of the progesterone receptor (PR) signaling pathway - cell viability counter screen (AID 1346798); note: nearly all actives have a fitted effect of over 50% in size; note: potency is the fitted concentration of half-maximal effect
# Procedure, shortened: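 HEK293T PR-UAS-bla, 2% charcoal-stripped FBS; 4 hr pre-plate; cpd + R5020, 16 h 37C; LiveBLAzer read first; then CellTiter-Glo 30 min RT, luminescence.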
# [13] = qHTS assay to identify small molecule antagonists of the TGF-beta/Smad signaling pathway - cell viability counter screen (AID 1346824); note: nearly all actives have a fitted effect of over 50% in size
# Procedure, shortened: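 SBE-bla HEK 293T cells, incubated overnight, then compound plus 0.25 ng/mL TGF-beta1 (stock added) for 5 hr at 37 C. Viability was read in the same wells by CellTiter-Glo luminescence after 30 min at room temperature.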
# [14] = qHTS assay to identify small molecule agonists of the TGF-beta/Smad signaling pathway - cell viability counter screen (AID 1346829); note: nearly all actives have a fitted effect of over 45% in size; note: potency is the fitted concentration of half-maximal effect
# Procedure, shortened: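 SBE-bla HEK 293T cells plated overnight, compound exposure 5 hr at 37 C. Viability read in the same wells by CellTiter-Glo luminescence after 30 min at room temperature, following the beta-lactamase read.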
# [15] = qHTS assay to identify small molecule agonists of the TGF-beta/Smad signaling pathway (AID 1346859; active = well fitted activation curve with a large enough effect in the signal ratio in the repeat runs, not every such curve was filed as active; the % refers to the signal ratio; note: series mostly up to about 77 µM)
# Procedure, shortened: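 SBE-bla HEK 293T, 4,000 cells/well, plated o/n; cpd in DMSO, 5 hr, 37 C/5% CO2; B/G FRET substrate 2 hr RT; ex 405, em 460/530 nm.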
# [16] = target: Thyrotropin-releasing hormone receptor (Homo sapiens) (UniProt P34981); assay: qHTS assay to identify small molecule antagonists of the thyrotropin-releasing hormone receptor (TRHR) signaling pathway (AID 1346877; active = well fitted inhibition curve with a large enough effect in the repeat runs, not every such curve was filed as active; note: series mostly up to about 51 µM)
# Chain of Thyrotropin-releasing hormone receptor (Homo sapiens) (P34981 whole entry, looked up): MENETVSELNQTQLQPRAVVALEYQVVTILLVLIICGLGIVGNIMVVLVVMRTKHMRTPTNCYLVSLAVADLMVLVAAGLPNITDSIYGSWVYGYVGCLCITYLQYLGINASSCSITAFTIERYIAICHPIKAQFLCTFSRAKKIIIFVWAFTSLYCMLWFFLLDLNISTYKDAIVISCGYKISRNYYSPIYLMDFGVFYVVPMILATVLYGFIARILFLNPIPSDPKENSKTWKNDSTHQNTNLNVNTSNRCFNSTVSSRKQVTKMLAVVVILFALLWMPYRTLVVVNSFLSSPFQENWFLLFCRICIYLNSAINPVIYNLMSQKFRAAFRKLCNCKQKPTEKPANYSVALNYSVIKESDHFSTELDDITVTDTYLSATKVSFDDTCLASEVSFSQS
# Procedure, shortened: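 HEK293/TRHR cells, 18 h, 37 °C; Ca2+ dye 2 h; cpd 5 min RT; TRH 1 nM final; fluorescence read 3 min, 1 s intervals; 15 concs, triplicate.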
# [17] = target: Thyrotropin-releasing hormone receptor (Homo sapiens) (UniProt P34981); assay: qHTS assay to identify small molecule agonists of the thyrotropin-releasing hormone receptor (TRHR) signaling pathway (AID 1346891; calls by dose curve; note: series mostly up to about 58 µM)
# Procedure, shortened: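 Intracellular calcium rise, read as fluorescence every second for 3 min, served as the agonist signal in dye-loaded HEK293 cells expressing TRHR; each compound ran at 15 concentrations in triplicate.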
# [18] = qHTS assay to identify small molecule antagonists of the sonic hedgehog signaling (Shh) pathway (AID 1259369; calls by dose curve; note: nearly all actives have a fitted effect of over 45% in size; note: potency is the fitted concentration of half-maximal effect)
# Procedure, shortened: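 Luminescence readout: firefly Luc under Gli1 response element in 3T3Gli1-Luc cells (NIH/3T3 clone). Antagonist mode, stimulation by conditioned medium; compound exposure 24hr at 37 C, 5% CO2.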
# [19] = qHTS assay to identify small molecule agonists of the estrogen receptor alpha (ER-alpha) signaling pathway in the presence of an antagonist - cell viability counter screen (AID 1259386);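 note: series mostly up to about 92 µM; cells exposed to compounds for 22 h at 37 °C before the viability read; nearly all actives have a fitted effect of over 30% in size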
# Procedure, shortened: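 Read-out: CellTiter-Fluor fluorescence after 1hr reagent incubation, measured in the same wells as the luciferase readout. VM7Luc4E2 cells were exposed to 15 compound concentrations with 10.0nM ICI-182,780 for 22hr at 37C.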
# [20] = qHTS assay to identify small molecule agonists of the progesterone receptor (PR) signaling pathway - cell viability counter screen (AID 1346799; calls by dose curve; note: nearly all actives have a fitted effect of over 45% in size)
# Procedure, shortened: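 Luminescence from CellTiter-Glo, added after the beta-lactamase FRET read in the same wells, gave cytotoxicity in PR-UAS-bla HEK293T cells treated with compounds for 16 hr at 37C.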
SMILES,Potency [1],Potency [2],Potency [3],Potency [4],outcome [5],Potency [6],Potency [7],outcome [8],Potency [9],Potency [10],Potency [11],Potency [12],Potency [13],Potency [14],Potency [15],Potency [16],outcome [17],Potency [18],Potency [19],Potency [20]
CCN1C(=O)c2ccccc2C1Nc1ccc(OCCN2CCCCC2)cc1 (centres undefined),inactive,inactive,inactive,inactive,inactive,inactive,inactive,inactive,inactive,inactive,inactive,inactive,inactive,inactive,inactive,inactive,inactive,–,–,–
Cc1nc2n(c(=O)c1CCN1CCC(c3noc4cc(F)ccc34)CC1)CCCC2,–,–,inactive,–,–,inactive,inactive,inactive,–,inactive,inactive,inactive,–,inactive,inactive,inactive,inactive,inactive,inactive,–
CN(C)[C@@H](CCOc1cccc2ccccc12)c1ccccc1,inactive,29.8 µM (active),29.8 µM (active),23.7 µM (active),inactive,15 µM (active),inactive,inactive,inactive,inactive,–,–,–,inactive,inactive,inactive,inactive,–,inactive,–
O=C(O)c1cc(N=Nc2ccc([N+](=O)[O-])cc2)ccc1O,–,–,60 µM (active),–,–,–,inactive,inactive,inactive,inactive,–,–,inactive,inactive,–,inactive,inactive,inactive,–,–
CCCCCCCCCCCCCC[N+](C)(C)C,–,–,33.2 µM (active) and 24.3 µM (active) and 10.6 µM (active),26.4 µM (active) and 27.3 µM (active),–,26.4 µM (active) and 30.6 µM (active) and 33.5 µM (active),inactive,–,–,inactive,–,48.5 µM (active) and 33.5 µM (active),–,54.9 µM (active) and inactive,–,–,–,27.3 µM (active) and 531 nM (active),inactive,–
Nc1nc(-c2ccccc2)cs1,–,–,inactive,inactive,–,inactive,–,inactive,inactive,inactive,–,inactive,inactive,inactive,inactive,inactive,inactive,inactive,inactive,inactive
Cc1ccc(O)c(N)c1,–,–,inactive,24.4 µM (active),–,–,inactive,inactive,–,–,–,inactive,inactive,inactive,inactive,inactive,inactive,8.64 µM (active),–,–
O=c1[nH]c2ccccc2n1CCCN1CCN(C(c2ccccc2)c2ccccc2)CC1,–,–,–,11.9 µM (active),–,–,–,inactive,inactive,inactive,29.8 µM (active),–,inactive,inactive,–,–,–,3.35 µM (active),inactive,–
